Data taken from PubChem BioAssay (NCATS).
“And” between values parts separate entries of the source, which are not always exact repeats. Equal entries are not always repeated. Records with an inconclusive call do not appear. The source made the active and inactive calls. Unless noted, the call rests on the fitted dose curve; in most records, active means well fitted curve in the direction sought with a large enough effect; inconclusive means small, poorly fitted or top-dose-only effect, or another doubt; inactive means no such curve, though single readings can be large; an effect the other way counts as inactive or inconclusive.

Assays:
[1] = AP1 Signaling Pathway (AID 357; active means well fitted curve in either direction with a large enough effect, not every such curve was filed as active;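 further: ME-180 reporter cells stimulated with EGF at its EC50 level; on the % scale 0 is the no-effect control and ±100 the full control effect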)
In short: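 Titration-series screen for positive or negative modulators of EC50 EGF-induced signaling in ME-180 cells carrying an AP-1-driven beta-lactamase reporter. After 5 hours at 37 degrees Celsius, CCF4 460nm/530nm emission ratio gave %Activity; AC50 values derived.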

[2] = NFAT Signaling Pathway (AID 444; active means well fitted curve in either direction with a large enough effect, not every such curve was filed as active;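 further: carbachol stimulus at about its EC50 of 1 µM final; on the % scale 0 is the no-effect control and ±100 the full control effect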); conditions: Jurkat NFAT-bla M1, carbachol, beta-lactamase ratio, 5 h; at 17.2 µM (top of the series)
In short: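 Read-out: CCF4 FRET ratio (460 nm/530 nm) after 1 h RT dye loading, used for %activity and AC50 from titration series. Cells: Jurkat NFAT-β-lactamase/M1 line, treated with compound plus 1 uM carbachol for 5 h, 37 °C.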

[3] = Stat Signaling Pathway (AID 446; active means well fitted curve in either direction with a large enough effect, not every such curve was filed as active;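 further: ME-180 cervical cancer cells given 40 pM IL-6 alongside compound; SIE-controlled beta-lactamase reporter measured as 460/530 nm FRET emission ratio; on the % scale 0 is the no-effect control and ±100 the full control effect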)
In short: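 Normalization used AC90 stimulation (300 pM IL-6) and AC90 inhibition (125 nM pan-JAK inhibitor at 40 pM IL-6). The underlying signal is SIE-driven beta-lactamase in ME-180 cells after 5 h IL-6 exposure with compound.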

[4] = biological target: Glucocorticoid receptor (Homo sapiens) (UniProt P04150); experiment: GR-GFP Redistribution (AID 450;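 active means compounds whose dose series gives a full or clear partial fitted curve of increased nuclear translocation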; further: potency means the concentration at half of the fitted maximal effect); conditions: U2OS GR-GFP nuclear translocation, laser cytometry, 2 h
Sequence of Glucocorticoid receptor (Homo sapiens) (P04150 whole entry, looked up, the tested form may be a part): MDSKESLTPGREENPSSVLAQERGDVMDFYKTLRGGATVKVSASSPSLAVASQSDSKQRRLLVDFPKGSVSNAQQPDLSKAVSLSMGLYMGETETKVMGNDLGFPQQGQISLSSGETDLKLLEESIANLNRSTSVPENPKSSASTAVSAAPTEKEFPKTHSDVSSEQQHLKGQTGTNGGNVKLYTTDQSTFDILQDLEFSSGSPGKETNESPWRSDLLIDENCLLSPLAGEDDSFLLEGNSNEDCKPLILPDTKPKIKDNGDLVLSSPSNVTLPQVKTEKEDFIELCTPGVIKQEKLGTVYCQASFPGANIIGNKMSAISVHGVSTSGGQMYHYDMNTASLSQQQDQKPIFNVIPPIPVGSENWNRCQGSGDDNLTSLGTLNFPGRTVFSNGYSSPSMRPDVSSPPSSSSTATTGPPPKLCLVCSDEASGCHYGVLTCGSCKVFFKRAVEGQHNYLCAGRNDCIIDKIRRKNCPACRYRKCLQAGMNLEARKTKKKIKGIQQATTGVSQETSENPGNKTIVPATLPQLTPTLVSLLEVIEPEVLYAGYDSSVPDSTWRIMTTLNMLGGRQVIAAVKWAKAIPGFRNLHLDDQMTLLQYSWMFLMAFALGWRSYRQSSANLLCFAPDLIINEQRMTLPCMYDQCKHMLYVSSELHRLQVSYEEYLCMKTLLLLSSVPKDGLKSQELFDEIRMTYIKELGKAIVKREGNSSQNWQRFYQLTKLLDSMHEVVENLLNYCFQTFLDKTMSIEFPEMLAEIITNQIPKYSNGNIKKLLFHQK

[5] = biological target: Glucocorticoid receptor (Homo sapiens) (UniProt P04150); experiment: GR-EFC Redistribution (AID 451; calls by dose curve; further: potency means the concentration at half of the fitted maximal effect); conditions: CHO-K1 GR-EFC translocation, beta-gal luminescence, 2 h
In short: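 Translocation of GR-ED fusion to nuclear EA restores b-gal, read by luminescence after 1 h room-temperature detection. Engineered CHO-K1 biosensor cells, 1,000/well, exposed 2 h at 37 C to titrations up to 46 uM final.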

[6] = biological target: Mitogen-activated protein kinase 10 (Mus musculus) (UniProt Q61831); experiment: JNK3 AlphaScreen Assay (AID 530; active means well fitted curve in either direction with a large enough effect, not every such curve was filed as active;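 further: kinase came from lysate of stimulated human HepG2 cells; signal reports phosphorylation of biotinylated GST-cJun 1-79 at Ser73 with 10 µM ATP; on the % scale 0 is the no-effect control and ±100 the full control effect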)
In short: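 qHTS titrations with 15 min compound pre-incubation before adding ATP (10 uM final). Read-out: AlphaScreen of Ser73-phosphorylated biotin-GST-cJun using HepG2 lysate JNK3 activated by IL-1β and TNFα.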

[7] = biological target: 3',5'-cyclic-AMP phosphodiesterase 4B (Homo sapiens) (UniProt Q07343); experiment: qHTS Assay for Inhibitors of PDE-IV (AID 607; active means well fitted activation curve with a large enough effect in the main read-out, with a control signal flat, not every such curve was filed as active; further: % of control where 0% means no effect)
Sequence of 3',5'-cyclic-AMP phosphodiesterase 4B (Homo sapiens) (Q07343 whole entry, looked up): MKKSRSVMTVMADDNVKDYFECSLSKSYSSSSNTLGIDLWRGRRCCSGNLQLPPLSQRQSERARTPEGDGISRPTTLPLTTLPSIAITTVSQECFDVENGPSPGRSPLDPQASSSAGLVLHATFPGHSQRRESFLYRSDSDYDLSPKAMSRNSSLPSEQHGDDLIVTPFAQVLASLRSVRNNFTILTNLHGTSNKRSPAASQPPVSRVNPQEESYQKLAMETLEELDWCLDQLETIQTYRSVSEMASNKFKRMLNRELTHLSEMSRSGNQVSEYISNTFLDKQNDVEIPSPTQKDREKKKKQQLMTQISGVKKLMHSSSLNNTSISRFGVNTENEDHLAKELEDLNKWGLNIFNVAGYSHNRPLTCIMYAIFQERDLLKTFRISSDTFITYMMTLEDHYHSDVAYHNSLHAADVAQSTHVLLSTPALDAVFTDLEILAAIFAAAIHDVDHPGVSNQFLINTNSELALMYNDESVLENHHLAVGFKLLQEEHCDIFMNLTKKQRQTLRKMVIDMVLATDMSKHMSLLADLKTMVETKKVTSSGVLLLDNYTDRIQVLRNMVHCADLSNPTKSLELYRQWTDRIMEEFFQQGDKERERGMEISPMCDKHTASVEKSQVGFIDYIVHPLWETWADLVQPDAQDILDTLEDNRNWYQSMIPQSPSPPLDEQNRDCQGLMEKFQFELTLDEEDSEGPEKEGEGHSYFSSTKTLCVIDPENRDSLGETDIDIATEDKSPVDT
In short: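 HEK293 ACTOne cells with CNG channel (1000/well), endogenous PDE4; membrane potential dye, compounds up to 22.9 uM final. Fluorescence Ex 535/Em 590; RO 20-1724 (100 uM final) as reference.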

[8] = qHTS Assay for Lipid Storage Modulators (AID 1519; calls by dose curve); conditions: Drosophila S3 cells, BODIPY lipid droplet/cell ratio, laser cytometry, cells loaded with oleic acid; for activity change, negative = inhibition: at 25.7 µM (top of the series)
In short: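 Cells seeded at 5,000 per well were treated with compounds over a concentration series and loaded with oleic acid (400 uM, as added). Lipid droplet fluorescence (488 nm excitation, 500-530 nm channel) was read by laser-scanning cytometry and normalized to 20 uM Triacsin C.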

[9] = biological target: Ubiquitin carboxyl-terminal hydrolase 1 (Homo sapiens) (UniProt O94782); experiment: Inhibitors of USP1/UAF1: Pilot qHTS (AID 504865); further: nearly all actives have a fitted effect of over 35% in size; further: potency means the concentration at half of the fitted maximal effect
Sequence of Ubiquitin carboxyl-terminal hydrolase 1 (Homo sapiens) (O94782 whole entry, looked up): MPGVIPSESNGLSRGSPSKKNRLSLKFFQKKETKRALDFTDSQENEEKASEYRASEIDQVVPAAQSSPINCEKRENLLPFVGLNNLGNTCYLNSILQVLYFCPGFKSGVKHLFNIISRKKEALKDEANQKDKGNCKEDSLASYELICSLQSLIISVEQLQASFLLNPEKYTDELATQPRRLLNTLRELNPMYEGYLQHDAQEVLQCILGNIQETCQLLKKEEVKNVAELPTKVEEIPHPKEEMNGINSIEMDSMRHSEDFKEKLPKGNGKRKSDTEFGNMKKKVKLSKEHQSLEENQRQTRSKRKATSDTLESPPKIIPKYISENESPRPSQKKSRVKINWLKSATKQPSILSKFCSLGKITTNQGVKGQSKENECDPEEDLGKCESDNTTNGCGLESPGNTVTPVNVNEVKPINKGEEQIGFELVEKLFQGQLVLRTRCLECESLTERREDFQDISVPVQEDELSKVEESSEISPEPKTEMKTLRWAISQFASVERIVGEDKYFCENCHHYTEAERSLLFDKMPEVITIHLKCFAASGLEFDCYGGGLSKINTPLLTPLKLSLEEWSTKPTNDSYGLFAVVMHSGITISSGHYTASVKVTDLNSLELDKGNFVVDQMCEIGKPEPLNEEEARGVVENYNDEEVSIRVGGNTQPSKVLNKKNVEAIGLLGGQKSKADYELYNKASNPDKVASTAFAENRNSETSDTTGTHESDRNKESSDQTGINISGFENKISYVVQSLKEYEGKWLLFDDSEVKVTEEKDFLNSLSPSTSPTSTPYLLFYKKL
In short: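 1nM USP1/UAF1 + cpd, 15 min RT; start w/ Ub-Rho 150nM final; kinetic FL 480/540 nm, 6 reads q60 s. Buffer 50mM HEPES pH 7.8, 0.5mM EDTA, 1mM TCEP, 0.01% Tween-20, 0.1 mg/ml BSA.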

[10] = biological target: Cytochrome P450 1A2 (Homo sapiens) (UniProt P05177); experiment: p450-cyp1a2 (AID 410; calls by dose curve; further: potency means the concentration at half of the fitted maximal effect;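 on activity change, negative = inhibition: -100% = full effect of reference inhibitor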)
Sequence of Cytochrome P450 1A2 (Homo sapiens) (P05177 whole entry, looked up): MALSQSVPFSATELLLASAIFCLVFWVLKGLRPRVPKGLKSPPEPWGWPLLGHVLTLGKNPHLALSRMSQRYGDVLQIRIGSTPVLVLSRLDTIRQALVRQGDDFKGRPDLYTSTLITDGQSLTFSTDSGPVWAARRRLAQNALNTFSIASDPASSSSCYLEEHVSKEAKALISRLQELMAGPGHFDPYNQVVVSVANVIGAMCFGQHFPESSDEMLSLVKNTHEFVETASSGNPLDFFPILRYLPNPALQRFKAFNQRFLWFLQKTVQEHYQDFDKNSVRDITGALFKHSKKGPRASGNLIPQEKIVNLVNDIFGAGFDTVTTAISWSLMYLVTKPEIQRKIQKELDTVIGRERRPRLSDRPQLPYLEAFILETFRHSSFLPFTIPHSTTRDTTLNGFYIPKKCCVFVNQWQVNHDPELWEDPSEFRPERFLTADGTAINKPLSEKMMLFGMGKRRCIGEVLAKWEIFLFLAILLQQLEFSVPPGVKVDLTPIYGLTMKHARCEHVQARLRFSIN
In short: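 Luminescent demethylation readout: Luciferin-ME (100uM, equal to Km) turned over by 20nM CYP1A2 for 60 min at room temperature after NADPH regeneration addition, following 10 min compound preincubation. Normalization used 57 uM furafylline as full inhibition.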

[11] = biological target: ATP-dependent 6-phosphofructokinase (Trypanosoma brucei brucei) (UniProt O15648); experiment: qHTS Assay to Find Inhibitors of T. brucei phosphofructokinase: hit validation (AID 492961)
Sequence of ATP-dependent 6-phosphofructokinase (Trypanosoma brucei brucei) (O15648 whole entry, looked up): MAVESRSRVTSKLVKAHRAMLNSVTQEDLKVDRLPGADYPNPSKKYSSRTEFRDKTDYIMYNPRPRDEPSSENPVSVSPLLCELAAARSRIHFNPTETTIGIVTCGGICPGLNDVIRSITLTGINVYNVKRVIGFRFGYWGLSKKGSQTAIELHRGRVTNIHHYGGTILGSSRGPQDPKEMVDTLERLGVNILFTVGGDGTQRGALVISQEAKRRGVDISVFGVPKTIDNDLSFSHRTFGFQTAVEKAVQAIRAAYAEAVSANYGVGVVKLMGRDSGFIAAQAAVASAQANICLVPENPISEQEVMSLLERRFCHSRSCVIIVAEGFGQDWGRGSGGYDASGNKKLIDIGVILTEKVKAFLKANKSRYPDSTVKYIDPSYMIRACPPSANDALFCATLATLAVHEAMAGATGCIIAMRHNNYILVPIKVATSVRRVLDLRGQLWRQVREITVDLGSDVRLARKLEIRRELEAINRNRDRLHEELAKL
In short: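 ADP-Glo luminescence read-out of ADP formed by 1.25 nM PFK from 0.1 mM ATP and 0.5 mM F6P (TEA pH 8.0, 45 min, RT). Compounds titrated; activity normalized to no-enzyme and full-enzyme controls.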

[12] = biological target: Luciferin 4-monooxygenase (Photinus pyralis) (UniProt P08659); experiment: Biochemical firefly luciferase enzyme assay for NPC (AID 624030);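 further: purified P. pyralis luciferase at 10 nM with luciferin and ATP substrate; 0% = DMSO and -100% = full luciferase inhibition by PTC124 control; nearly all actives have a fitted effect of over 70% in size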
Sequence of Luciferin 4-monooxygenase (Photinus pyralis) (P08659 whole entry, looked up): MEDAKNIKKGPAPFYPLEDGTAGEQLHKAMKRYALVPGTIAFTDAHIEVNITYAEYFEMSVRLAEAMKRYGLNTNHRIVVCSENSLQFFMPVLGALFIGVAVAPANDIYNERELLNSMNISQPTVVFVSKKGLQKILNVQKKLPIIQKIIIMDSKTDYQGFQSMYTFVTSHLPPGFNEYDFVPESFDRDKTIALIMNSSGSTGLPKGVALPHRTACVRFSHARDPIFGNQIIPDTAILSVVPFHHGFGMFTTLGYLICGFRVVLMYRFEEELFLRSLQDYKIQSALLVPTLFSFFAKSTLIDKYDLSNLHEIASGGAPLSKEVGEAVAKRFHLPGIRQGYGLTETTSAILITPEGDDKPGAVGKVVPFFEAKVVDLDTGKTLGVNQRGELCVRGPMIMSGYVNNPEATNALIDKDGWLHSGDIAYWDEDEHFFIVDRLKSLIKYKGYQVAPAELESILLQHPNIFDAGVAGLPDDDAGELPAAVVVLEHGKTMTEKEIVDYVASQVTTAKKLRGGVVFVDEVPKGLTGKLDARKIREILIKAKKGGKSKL
In short: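 Direct inhibition of firefly luciferase enzyme (10 nM final, 50 mM Tris Acetate) assessed by luminescence within 5 minutes. Percent activity scaled between DMSO and PTC124 positive control, with concentration-effect curves classified by fit quality and response.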

[13] = qHTS profiling for inhibitors of Plasmodium falciparum proliferation (AID 504749);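 further: 0% = DMSO vehicle and full inhibition = artemisinin control; nearly all actives have a fitted effect of over 60% in size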; conditions: P. falciparum in erythrocytes, SYBR Green DNA, 72 h
In short: (§1)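 SYBR Green fluorescence of parasite DNA, read after lysis and overnight dark incubation, measured growth over 72 h in erythrocyte culture at 0.3% parasitemia and 2.5% hematocrit. Data normalised to DMSO and 0.29 uM artemisinin, with plate-drift correction.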

[14] = system: C2A; experiment: as above; conditions: P. falciparum in erythrocytes, SYBR Green DNA, 72 h; series mostly up to 28.7 µM
In short: as §1

[15] = system: CP192; experiment: as above; conditions: P. falciparum in erythrocytes, SYBR Green DNA, 72 h; series mostly up to 28.7 µM
In short: as §1

[16] = system: CP211; experiment: as above; conditions: P. falciparum in erythrocytes, SYBR Green DNA, 72 h; series mostly up to 28.7 µM
In short: as §1

[17] = system: CP266; experiment: as above; conditions: P. falciparum in erythrocytes, SYBR Green DNA, 72 h; series mostly up to 12.8 µM
In short: as §1

[18] = system: CP315; experiment: as above; conditions: P. falciparum in erythrocytes, SYBR Green DNA, 72 h; series mostly up to 28.7 µM
In short: as §1

[19] = system: CP329; experiment: as above; conditions: P. falciparum in erythrocytes, SYBR Green DNA, 72 h; series mostly up to 28.7 µM
In short: as §1

[20] = system: FAB9; experiment: as above; conditions: P. falciparum in erythrocytes, SYBR Green DNA, 72 h; series mostly up to 28.7 µM
In short: as §1

[21] = measured here: cell count channel max response
[22] = measured here: lipid channel max response
[23] = at 12.8 µM (top of the series), parasite line A
[24] = at 12.8 µM (top of the series), parasite line B

C[C@@H]1NCCc2cc(O)c(O)cc21
-9.01%: max response [8, 21]
-11.5%: max response [8, 22]
inactive: outcome [1] | activity change, negative = inhibition [2] -2.85% | outcome [3] | Potency [4] > 20.6 µM | Potency [5] > 20.6 µM | outcome [6] | Potency [7] | activity change, negative = inhibition [8] -2.45% | Potency [9]

CC(=O)OCC(=O)[C@@H]1CC[C@H]2[C@H]3CC[C@H]4C[C@@H](O)CC[C@]4(C)[C@@H]3C(=O)C[C@@]12C
inactive: outcome [1] | Potency [10] | outcome [3] | Potency [4] > 20.6 µM | Potency [5] > 20.6 µM | outcome [6] | Potency [7] | activity change, negative = inhibition [8] -5.39% | Potency [11] | Potency [9] | Potency [12] | activity, negative = inhibition [13, 23] 5.9% | activity, negative = inhibition [13, 24] 17.2% | Potency [14] | Potency [15] | Potency [16] | Potency [17] | Potency [18] | Potency [19] | Potency [20]
-26.2%: max response [8, 22]
-23.1%: max response [8, 21]

NCC[C@H](O)C(=O)N[C@H]1C[C@@H](N)[C@@H](O[C@H]2O[C@@H](CN)[C@@H](O)[C@@H](O)[C@@H]2N)[C@@H](O[C@H]2O[C@@H](CO)[C@@H](O)[C@@H]2O)[C@@H]1O
-13.9%: max response [8, 22]
inactive: outcome [1] | Potency [10] | activity change, negative = inhibition [2] -14.8% | outcome [3] | outcome [6] | Potency [7] | activity change, negative = inhibition [8] -3.44% | Potency [11] | Potency [9] | Potency [12] | activity, negative = inhibition [13, 23] 12.6% | activity, negative = inhibition [13, 24] 8.36% | Potency [14] | Potency [15] | Potency [16] | Potency [17] | Potency [18] | Potency [19] | Potency [20]
-10.6%: max response [8, 21]

COc1cc(C(=O)OC2C[C@H]3CC[C@@H](C2)N3C)ccc1O (stereo not given in full)
-27.3%: max response [8, 22]
inactive: outcome [1] | Potency [10] | outcome [3] | Potency [4] > 20.6 µM | Potency [5] > 20.6 µM | outcome [6] | activity change, negative = inhibition [8] 2.65%
-32.4%: max response [8, 21]

COP(=O)(OC)[C@@H](O)C(Cl)(Cl)Cl
inactive: outcome [1] | activity change, negative = inhibition [2] -11.8% | outcome [3] | Potency [4] > 20.6 µM | Potency [5] > 20.6 µM | outcome [6] | activity change, negative = inhibition [8] -2.04% | Potency [9]
5.96%: max response [8, 21]
2.5%: max response [8, 22]

CCN(CC)C(=O)N[C@@H]1C[C@H]2c3cccc4[nH]cc(c34)C[C@@H]2N(C)C1
inactive: outcome [1] | Potency [10] | outcome [3] | outcome [6] | Potency [7] | activity change, negative = inhibition [8] 2.1% and 1.29%
-0.685% and -2.23%: max response [8, 22]
-3.13% and -3.55%: max response [8, 21]

COc1cc2c(cc1O)[C@H]1Cc3ccc(OC)c(O)c3CN1CC2
-2.59%: max response [8, 21]
inactive: outcome [1] | outcome [3] | Potency [4] > 20.6 µM | Potency [5] > 20.6 µM | outcome [6] | Potency [7] | activity change, negative = inhibition [8] -1.48%
-3.7%: max response [8, 22]
active: Potency [10] 15.8 µM | Potency [9] 10 µM

CNC[C@H](O)c1ccc(O)cc1
-11.6%: max response [8, 22]
-14.8%: max response [8, 21]
inactive: outcome [1] | Potency [10] | outcome [3] | Potency [4] > 46 µM and > 20.6 µM | Potency [5] > 46 µM and > 20.6 µM | outcome [6] | Potency [7] | activity change, negative = inhibition [8] -0.0081% | Potency [11] | Potency [9] | Potency [12] | activity, negative = inhibition [13, 23] 3.3% | activity, negative = inhibition [13, 24] 13.2% | Potency [14] | Potency [15] | Potency [16] | Potency [17] | Potency [18] | Potency [19] | Potency [20]

C[N+]1([O-])[C@@H]2CC[C@H]1CC(OC(=O)[C@@H](CO)c1ccccc1)C2 (stereo not given in full)
-2.94%: max response [8, 22]
1.61%: max response [8, 21]
inactive: outcome [1] | Potency [10] | Potency [4] > 20.6 µM | Potency [5] > 20.6 µM | outcome [6] | Potency [7] | activity change, negative = inhibition [8] -4.15% | Potency [11] | Potency [9] | Potency [12] | activity, negative = inhibition [13, 23] 1.56% | activity, negative = inhibition [13, 24] -10% | Potency [14] | Potency [15] | Potency [16] | Potency [17] | Potency [18] | Potency [19] | Potency [20]

CC1=C2[C@@H]3OC(=O)[C@@H](C)[C@@H]3CC[C@]2(C)C=CC1=O
inactive: outcome [1] | activity change, negative = inhibition [2] -9.62% | Potency [4] > 20.6 µM | Potency [5] > 20.6 µM | outcome [6] | Potency [7] | activity change, negative = inhibition [8] 0.607% | Potency [11] | Potency [12] | activity, negative = inhibition ([13]; at 28.7 µM (top of the series), parasite line A) -27% | activity, negative = inhibition ([13]; at 28.7 µM (top of the series), parasite line B) -4.04% | Potency [14] | Potency [15] | Potency [16] | Potency [17] | Potency [18] | Potency [19] | Potency [20]
-3.78%: max response [8, 22]
active: Potency [10] 10 µM
-1.82%: max response [8, 21]

CC(C)(C)NC[C@H](O)c1cc(Cl)c(N)c(Cl)c1
inactive: outcome [1] | Potency [10] | outcome [3] | outcome [6] | Potency [7] | activity change, negative = inhibition [8] -0.0671% | Potency [9]
2.72%: max response [8, 22]
1.84%: max response [8, 21]
